Shown are actives, neighbours in structure and some others; about 22% of the full set was active somewhere.
Shiga toxin inh = blocks Shiga toxin action in Vero cells | Vero cells, Shiga toxin protein synthesis inhibition reporter | inhibition, % at 38.7 µM | 290,000 tested, 9.2% active; in the data active = inhibition mostly above about 28%, no sharp cut-off; inactive = mostly below about 43%
Pf growth 48h = P. falciparum growth inhibition at 48 hours (one generation). 310,000 tested, 5.9% active. P. falciparum luciferase growth in erythrocytes, 48 h. Potency, µM (top dose mostly 28.7 µM), usual class: inhibitors
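Luciferase-expressing parasites in RBCs, 2% Hct / 0.1% parasitemia final; RPMI 1640 + 0.5% Albumax; 37 C, 5% CO2, one generation; luminescence read-out, lower signal = inhibition.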
LmPK inh = LmPK (Leishmania mexicana) enzyme inhibition; 290,000 tested, 0.37% active; Potency, µM (highest dose often 57.5 µM), most hits filed as inhibitors; Q27686; AID 1721; purified LmPK, Kinase-Glo ATP luminescence, 1 h
Target sequence (Q27686 whole entry, looked up): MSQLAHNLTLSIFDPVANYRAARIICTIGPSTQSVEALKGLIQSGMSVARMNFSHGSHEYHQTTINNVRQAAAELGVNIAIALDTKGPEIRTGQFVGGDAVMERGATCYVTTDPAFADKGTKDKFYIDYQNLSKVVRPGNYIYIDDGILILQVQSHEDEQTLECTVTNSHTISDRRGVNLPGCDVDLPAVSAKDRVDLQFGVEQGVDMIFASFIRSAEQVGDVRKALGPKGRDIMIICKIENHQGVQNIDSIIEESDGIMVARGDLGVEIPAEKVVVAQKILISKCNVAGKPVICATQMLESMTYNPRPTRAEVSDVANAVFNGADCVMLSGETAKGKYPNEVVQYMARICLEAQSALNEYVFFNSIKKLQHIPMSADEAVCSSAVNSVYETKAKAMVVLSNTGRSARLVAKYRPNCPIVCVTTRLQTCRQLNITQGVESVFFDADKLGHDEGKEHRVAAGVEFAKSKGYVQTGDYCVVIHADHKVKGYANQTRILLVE
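Purified LmPK (0.1 nM) converted ADP (0.1 mM) to ATP with PEP (0.5 mM) in imidazole buffer pH 7.2 with KCl and MgCl2, 1 h at room temperature. ATP was read by Kinase-Glo luminescence; data normalized to uninhibited and no-enzyme controls.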
Cycloheximide cs = counter-screen hit for Shiga toxin inhibitors, cycloheximide; cell reporter, cycloheximide protein synthesis inhibition counterscreen; 300,000 tested, 12% active; max response, %; in the data active = max response mostly above about 13%, no sharp cut-off; inactive = mostly below about 14%; also: read at 38.3 µM for the half of the compounds with a filed dose
Pf growth 96h = P. falciparum growth inhibition at 96 hour, primary screen for plastid delayed-death inhibitors; P. falciparum luciferase reporter growth, 96 h; Potency, µM (doses to about 28.7 µM), hits mostly inhibitors; 320,000 tested, 6.9% active; AID 504834
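96 h incubation, 37 C, 5% CO2, of luciferase-reporter P. falciparum-infected RBCs (2% hematocrit, 0.05% parasitemia final) with test compounds; endpoint luminescence.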
Each line names hits and unclear results; the compound was inactive in the other large screens. Unless noted, calls follow the shape of the dose curve; as a rule, active = well fitted inhibition curve with a large enough effect; inconclusive = small, poorly fitted or top-dose-only effect, or another doubt; inactive = no such curve, though single readings can be large or run the other way.

COc1ccc(NS(=O)(=O)c2cccc(C(=O)NCC(c3ccc(OC)cc3)N3CCCC3)c2)cc1 (configuration not stated)	Pf growth 48h 6.6µM, Pf growth 96h 7.4µM (no result: Shiga toxin inh, LmPK inh, Cycloheximide cs)
COc1ccc(NC(=O)C#Cc2ccccc2)cc1	Shiga toxin inh 86.0, Cycloheximide cs 55.0, Pf growth 96h inconclusive
COc1ccc(C)cc1NC(=O)C1CCCN1C(=O)OCc1ccccc1 (configuration not stated)	Pf growth 48h 10µM, Pf growth 96h inconclusive
Cc1ccc(CNC(=O)CN(C(=O)C2(C)CC(=O)N=C3C=CC=CN32)c2cccc(C)c2C)cc1 (configuration not stated)	none
NS(=O)(=O)c1ccc(CNC(=O)CCSCCC(=O)NCc2ccc(S(N)(=O)=O)cc2)cc1	none
CC1CCN(C(=O)COC(=O)CSc2ccc(C(N)=O)cc2[N+](=O)[O-])CC1	none (no result: Shiga toxin inh, LmPK inh, Cycloheximide cs)
COc1ccc(CCNC(=O)CCC(=O)n2ncc3ccc(Cl)cc32)cc1OC	Pf growth 96h inconclusive
COc1ccc(C)cc1NC(=O)CSc1ccc(-c2ccco2)nn1	Pf growth 96h inconclusive
Cc1ccc(CNC(=O)Nc2cccc(C)c2)cc1	Shiga toxin inh 75, Cycloheximide cs 37
O=C(Nc1ccccc1N1CCCCC1)C1CCN(S(=O)(=O)c2ccccc2C(F)(F)F)CC1	Pf growth 48h 9.28µM, Pf growth 96h inconclusive (no result: Shiga toxin inh, LmPK inh, Cycloheximide cs)
Cc1nc(-c2nnc(-c3ccccc3)o2)c(C(F)(F)F)o1	Shiga toxin inh 49, Cycloheximide cs 28
O=c1c(-c2nc3ccccc3s2)cccn1Cc1ccc(Cl)cc1	Pf growth 48h inconclusive, Pf growth 96h inconclusive
Cc1ccccc1-c1noc(CCC(=O)NC2CCCCC2)n1	Pf growth 96h 10µM
COc1ccc(-c2oc3ccccc3c2C#Cc2cncn2C)cc1	Pf growth 48h 0.59µM, Pf growth 96h 0.66µM (no result: Shiga toxin inh, LmPK inh, Cycloheximide cs)
CC1(C)CC(=O)C=C(NNC(=O)OC(C)(C)C)C1	none
Cc1nc(NS(=O)(=O)c2ccccc2)sc1C(=O)N/N=C/c1ccccc1	none
CCOC(=O)c1c(CSc2cccs2)n(C)c2cc(Br)c(O)c(CN(C)C)c12	Pf growth 48h 13µM
CC(C)CNC(=O)CCc1nc(-c2ccccc2)no1	Shiga toxin inh 32.7, Cycloheximide cs 26.9
O=C(Nc1cccnc1Cl)c1cc(-c2ccc(F)cc2)on1	none
O=C(CSc1nc(=O)n(Cc2ccccn2)c2c1CCC2)Nc1ccccc1	none (no result: Pf growth 48h, LmPK inh, Pf growth 96h)
N#Cc1c(SCC(=O)Nc2nccs2)nc2c(c1-c1ccco1)CCCC2	Cycloheximide cs 17
O=C(CCS(=O)(=O)c1ccc(Cl)cc1)Nc1ccc(F)cc1	Pf growth 96h 10µM
CC1CN(c2ccnc3cc(Cl)ccc23)CC(C)O1 (configuration not stated)	Pf growth 48h inconclusive, Pf growth 96h inconclusive
CN(C)c1cc2c(cc1NC(=O)c1ccccc1Cl)n(C)c(=O)n2C	Pf growth 48h inconclusive, Pf growth 96h inconclusive
c1ccc(COc2ccc(OCCCCN3CCCC3)cc2)cc1	Shiga toxin inh 81.9, Cycloheximide cs 19.4
CCN(C(=O)C(C)Sc1ccc(S(=O)(=O)N2CCN(C)CC2)cn1)c1ccccc1 (configuration not stated)	Pf growth 48h inconclusive, Pf growth 96h 12µM (no result: Shiga toxin inh, LmPK inh, Cycloheximide cs)
O=C(/C=C/c1ccc(N2CCC(c3ccccc3)=N2)cc1)c1ccccc1	Shiga toxin inh 79.6, Cycloheximide cs 39.0
Cc1cc(C)nc(/N=C(\N)Nc2ccc(C(C)C)cc2)n1	Pf growth 48h inconclusive, Cycloheximide cs 14, Pf growth 96h 12µM
Nc1ccc(C(=O)N/N=C\c2cc(N=Nc3cccc4ccccc34)ccc2O)cc1	Pf growth 48h 2.94µM, Cycloheximide cs 17.9
COC(=O)C1=C(C)NC2=C(C(=O)CCC2)C1c1ccc(-c2ccsc2C(=O)OC)o1 (configuration not stated)	Pf growth 48h inconclusive, Pf growth 96h 12µM
COc1cccc(CC(=O)OCC(=O)NNC(=O)c2ccc(Br)cc2)c1	none (no result: Shiga toxin inh, LmPK inh, Cycloheximide cs)
c1ccc(-c2ccc(-c3ccccn3)s2)nc1	Shiga toxin inh 132.4, LmPK inh inconclusive, Cycloheximide cs 45.4

Bioassay records from PubChem BioAssay.
